From PubChem BioAssay AID602254 (Broad Institute, 2012)
The whole screen tested about 1,000 compounds, of which fewer than 10 were called active.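 Rule for the calls: active = fitted half-maximal concentration no higher than twice the top valid tested dose, with signal falling; inconclusive = flat curve with 30 to 70% inhibition, or poor fit; inactive = the rest.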 The list is a sample of the results. Results with a measured potency or affinity are listed apart.

molecular target: Golgi-associated PDZ and coiled-coil motif-containing protein (Homo sapiens) (UniProt Q9HD26); assay: CAL PDZ domain peptide-binding inhibitors, dose response, biochemical, fluorescence polarization, untagged CAL PDZ, cherry-pick, set 2 (AID 602254); details: Purified CAL PDZ, TMR peptide fluorescence polarization; series mostly up to 60 µM;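 note: more negative means stronger blocking of peptide binding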

outcome, inactive:
C=CCNC(=S)NNC(=O)c1ccc(C)c(Cl)c1
Cc1ccc(S(=O)(=O)c2nc(NN(C)C)sc2Cl)cc1
CC(=O)c1cccc(CN2CCN(CC=C(C)C)C(CCO)C2)c1 (stereo unspecified)
CC1CCN(C(=O)CNC(=O)c2ccc(Cl)cc2Cl)CC1
CCn1nnc(NC(=O)Cc2ccc(Cl)cc2)n1
O=C(Nc1cccc(-n2cnnn2)c1)c1ccc(OC(F)(F)F)cc1
O=C(c1cc(COc2ccccc2)on1)N1CCCC(CN2CCOCC2)C1 (stereo unspecified)
CC(C)(C)n1ncc2c(=O)n(Cc3ccc(Cl)c(Cl)c3)cnc21
CSc1ccccc1OCc1cc(C(=O)N2CCN(c3ccccc3)CC2C)no1 (stereo unspecified)
COc1cc(C(=O)NNC(=O)c2ccc3c(c2)OCCO3)cc(OC)c1OC
COc1cc(S(=O)(=O)Nc2ccc(C(=O)NCC(=O)O)cc2)ccc1NC(C)=O
O=C(N/N=C/c1cccnc1)c1[nH]ncc1Br
CCOC(=O)c1ccc(NC(=O)C2CCCO2)cc1 (stereo unspecified)
CC(=O)c1cccc(NC(=O)CCNC(=O)c2cccc(C)c2)c1
COc1cc(OC)c(C(=O)NCc2ccc3c(c2)OCO3)cc1OC
CC1CC(C)CN(C(=O)CCn2c(=O)oc3ccccc32)C1 (stereo unspecified)
Cc1ccc(CNS(=O)(=O)c2ccc(C(F)(F)F)cc2)n1C
Cc1ccc2nc(N3CCN(Cc4nnnn4C4CCCC4)CC3)c(C#N)cc2c1
Cc1ccc(Cn2c(=O)n(CCC(=O)NCc3ccc4c(c3)OCO4)c(=O)c3ccccc32)cc1
Cc1ccc2c(c1)N(CC(=O)Nc1ccccc1F)C(=O)CO2
CC(C)(C)OC(=O)N1CCC(NC(=O)c2[nH]cnc2C(=O)Nc2cccc(Cl)c2)CC1
COC(=O)c1ccc(OCC(O)CN2CCc3cc(OC)c(OC)cc3C2c2ccccc2)cc1 (stereo unspecified)
COc1ccccc1OCC(O)Cn1nc(C)cc1C (stereo unspecified)
O=C(O)c1ccccc1CSc1nnnn1-c1ccccc1
CC(C)c1ccc(NC2CCCN(C(=O)c3ccnn3C)C2)cc1 (stereo unspecified)
c1ccc(-c2ccccc2OCCOCCN2CCc3ccccc3C2)cc1
CCOc1ccccc1C(=O)NCC(=O)OCc1csc(CC(=O)Nc2ccc(C)cc2)n1
CCCn1nnc(NC(=O)c2ccc3c(c2)OCO3)n1
CC(=O)n1nc(-c2ccccc2)nc1NCc1cccs1
C/C(=N\OC(=O)c1cccc(C(F)(F)F)c1)c1sc(-c2ccccc2)nc1C
COc1ccccc1-c1c(C)nn2c(N)c(-c3ccccc3)cnc12
CC(=O)c1ccc(OCc2cc(C(=O)NCCc3ccc(Cl)cc3)no2)cc1
Cc1c(C(=O)N2CCCCC2)c(S(=O)(=O)NCc2ccc(Cl)cc2)c(C)n1C
O=C(c1ccc(S(=O)(=O)NCC2CCCO2)cc1)N1CCN(c2ccccc2)CC1 (stereo unspecified)
O=C(Nc1cccc(C(=O)N2CCCCC2)c1)C1CC1
CCCN(CC(=O)Nc1ccccc1C)C(=O)CCCc1c[nH]c2ccccc12
O=C(COC(=O)Cc1c(F)cccc1Cl)NC(=O)c1ccccc1
Cc1ccccc1C(=O)NN1CCOCC1
COc1ccc(CN(C)C(=O)CNC(=O)CNC(=O)c2ccc(Cl)cc2Cl)cc1F
Cc1ccc(NC(=O)c2c(-c3ccccc3)noc2C)nc1
Cc1[nH]c2c(C(=O)N3CCCC(CCC(=O)NCc4ccccc4F)C3)cccc2c1C (stereo unspecified)
Cc1ccc(C(C)C)cc1OCCn1cncn1
COCC(C)N1CCC(Oc2cccc(C(=O)NCCc3ccccc3)c2)CC1 (stereo unspecified)
CC(=O)Nc1sc2c(c1C(N)=O)CCC2
CCOc1ccc(NC(=O)CN(C)S(=O)(=O)c2cccs2)cc1
CCCCCN1CSC(=S)N(Cc2ccccc2)C1
COc1ccc(/C=N/NC(=O)CNC(=O)c2ccncc2)cc1OC
O=C(Nc1ccccc1Cl)N1CCN(c2ccc3nnc(-c4ccccc4)n3n2)CC1
CC(=O)Nc1ccc(-c2cc(NC(C)=O)n(-c3ccccc3)n2)cc1
FC(F)(F)c1ccccc1NC(=S)N1CCCC1
COc1ccc(S(=O)(=O)N(C(C)=O)c2ccc3oc(=O)sc3c2)cc1
CCN(c1ccccc1)S(=O)(=O)c1ccc(C(=O)N2CCN(c3ccccc3)CC2)cc1
Cc1cc(C)c(C#N)c(Nc2cccc(C)c2C)n1
COc1ccc(Br)cc1CNc1ccc2[nH]c(=O)[nH]c2c1
Cc1ccc(OCC(=O)N2CCN(C(=O)c3cccs3)CC2)cc1
COc1ccccc1N(CC(=O)N1CCN(c2ccccc2)CC1)S(=O)(=O)c1ccc(C)cc1
O=S(=O)(c1ccccc1)N(CC(O)COc1ccccc1)c1ccccc1 (stereo unspecified)
CC(C)=C1C(=O)NN(c2cccc(Cl)c2)C1=O
Cc1cc(Br)ccc1NC(=O)CN1CCN(c2ccccn2)CC1
O=C(c1ccc(-c2ccccc2)cc1)N1CCN(c2ccccn2)CC1
COCC(=O)N1CCC(Oc2ccc(C(=O)NCc3cnc(C)cn3)cc2)CC1
Cc1ccc(S(=O)(=O)N(C)C)cc1NC(=S)N1CCc2ccccc21
C/C(CC(=O)Nc1ccc2c(c1)OCCO2)=N\NC(=O)COc1ccc(Cl)c(C)c1
COc1ccc(C(=O)NCC(=O)NCc2ccncc2)cc1
Cn1nc(C(=O)Nc2nc(-c3ccccn3)cs2)c2ccccc2c1=O
Cc1ccsc1C(=O)NNC(=O)c1cccc(S(=O)(=O)N2CCCC2)c1
Cc1ccc(C(=O)Nc2cccc(C(=O)N3CCOCC3)c2)cc1Cl
COc1ccc(OCC(=O)Nc2ccccc2C(=O)N2CCOCC2)cc1
O=C(Nc1ccccc1C(=O)O)c1cccc(N2C(=O)c3ccccc3C2=O)c1
Cc1cccc(OCCCn2c(CO)nc3ccccc32)c1
O=c1[nH]c2ccccc2cc1CN(CC1CCCO1)S(=O)(=O)c1ccccc1 (stereo unspecified)
